# Key:
# Assay in all cases: DAPPL (digital affinity profiling via proximity ligation, sequencing); 10 mM Tris-HCl pH 7.5, 50 mM NaCl, 1 mM DTT, 4% glycerol, room temperature, 30 min; GST-TFs on glutathione beads, 16-mer random dsDNA library, 0.1% formaldehyde crosslink after washing; high values mean tight binding
# [1] = target: T1, FEV (Homo sapiens, UniProt Q99581 1-238); settings: protein: recombinant; tags: N-terminal GST; dsDNA, one strand shown
# T1 sequence: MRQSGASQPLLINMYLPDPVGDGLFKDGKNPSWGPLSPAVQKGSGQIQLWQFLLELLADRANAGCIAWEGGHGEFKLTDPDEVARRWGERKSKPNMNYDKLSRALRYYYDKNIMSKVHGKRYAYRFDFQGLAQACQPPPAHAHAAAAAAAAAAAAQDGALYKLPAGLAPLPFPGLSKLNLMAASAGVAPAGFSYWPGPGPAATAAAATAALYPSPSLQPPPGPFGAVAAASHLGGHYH
# Summary of the method: (§1)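 Human transcription factors fused to GST were expressed in yeast, captured on glutathione beads, given DNA barcodes and pooled with a GST-only negative control. Pools were incubated with 200 nmole of a 16-mer random double-stranded DNA library in Tris/NaCl/DTT/glycerol buffer at room temperature for 30 min. They were then washed, crosslinked with 0.1% formaldehyde, proximity-ligated (BsaI/T4 ligase, 1 h, 37 °C), PCR-amplified and sequenced on an Illumina NextSeq500. Binding signal is each 6-mer's read frequency for a factor divided by its frequency for the GST control.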
# [2] = target: ETV5 (Homo sapiens, UniProt P41161 1-510); settings: protein: recombinant; tags: N-terminal GST; dsDNA, one strand shown
# Summary of the method: as §1
# [3] = target: HSF1 (Homo sapiens, UniProt Q00613 1-529); settings: protein: recombinant; tags: N-terminal GST; chain copies: 3; dsDNA, one strand shown
# Summary of the method: as §1
# [4] = target: T2, SPIC (Homo sapiens, UniProt Q8N5J4 1-248); settings: protein: recombinant; tags: N-terminal GST; dsDNA, one strand shown
# T2 sequence: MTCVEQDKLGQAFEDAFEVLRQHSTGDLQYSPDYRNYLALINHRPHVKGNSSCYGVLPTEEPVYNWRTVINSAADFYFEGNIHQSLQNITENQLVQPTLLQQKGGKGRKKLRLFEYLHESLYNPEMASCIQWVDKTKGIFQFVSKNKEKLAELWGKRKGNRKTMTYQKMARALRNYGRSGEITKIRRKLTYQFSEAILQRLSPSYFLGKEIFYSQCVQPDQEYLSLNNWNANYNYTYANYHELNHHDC
# Summary of the method: as §1
# [5] = target: ELF4 (Homo sapiens, UniProt Q99607 1-663); settings: protein: recombinant; tags: N-terminal GST; dsDNA, one strand shown
# Summary of the method: as §1
# [6] = target: T3, ELK4 (Homo sapiens, UniProt P28324-2 1-405); settings: protein: recombinant; tags: N-terminal GST; dsDNA, one strand shown
# T3 sequence: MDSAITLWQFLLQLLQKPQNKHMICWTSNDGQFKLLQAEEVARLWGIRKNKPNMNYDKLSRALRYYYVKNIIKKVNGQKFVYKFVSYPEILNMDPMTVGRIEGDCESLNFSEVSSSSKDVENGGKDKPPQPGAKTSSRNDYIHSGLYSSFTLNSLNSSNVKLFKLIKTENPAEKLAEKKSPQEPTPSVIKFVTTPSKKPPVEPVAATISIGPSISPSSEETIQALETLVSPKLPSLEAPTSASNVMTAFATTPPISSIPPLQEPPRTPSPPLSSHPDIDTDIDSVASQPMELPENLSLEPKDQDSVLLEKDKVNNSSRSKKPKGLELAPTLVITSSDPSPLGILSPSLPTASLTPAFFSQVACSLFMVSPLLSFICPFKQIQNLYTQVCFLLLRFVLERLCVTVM
# Summary of the method: as §1
# [7] = target: T4, ETV2 (Homo sapiens, UniProt O00321 1-342); settings: protein: recombinant; tags: N-terminal GST; dsDNA, one strand shown
# T4 sequence: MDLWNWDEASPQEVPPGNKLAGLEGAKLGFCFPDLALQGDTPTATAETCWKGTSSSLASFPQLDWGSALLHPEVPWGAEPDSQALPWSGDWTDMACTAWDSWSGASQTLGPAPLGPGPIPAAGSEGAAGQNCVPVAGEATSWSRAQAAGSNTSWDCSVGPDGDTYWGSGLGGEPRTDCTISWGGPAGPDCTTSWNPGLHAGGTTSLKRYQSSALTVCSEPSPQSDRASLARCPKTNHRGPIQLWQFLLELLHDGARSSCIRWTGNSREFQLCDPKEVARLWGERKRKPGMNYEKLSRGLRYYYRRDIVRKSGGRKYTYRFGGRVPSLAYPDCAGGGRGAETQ
# Summary of the method: as §1
# [8] = target: T5, ELF3 (Homo sapiens, UniProt P78545 1-371); settings: protein: recombinant; tags: N-terminal GST; dsDNA, one strand shown
# T5 sequence: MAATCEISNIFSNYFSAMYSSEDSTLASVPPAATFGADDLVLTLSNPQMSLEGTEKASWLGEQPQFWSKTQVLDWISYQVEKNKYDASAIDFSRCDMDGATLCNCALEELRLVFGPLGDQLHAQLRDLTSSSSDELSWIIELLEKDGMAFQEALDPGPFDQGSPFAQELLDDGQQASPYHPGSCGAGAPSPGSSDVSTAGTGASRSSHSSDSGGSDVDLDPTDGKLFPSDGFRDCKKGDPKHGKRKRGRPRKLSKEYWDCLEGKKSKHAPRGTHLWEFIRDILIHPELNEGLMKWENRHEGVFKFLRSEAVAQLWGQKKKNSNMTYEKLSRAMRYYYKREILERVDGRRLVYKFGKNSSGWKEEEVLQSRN
# Summary of the method: as §1
# [9] = target: CRX (Homo sapiens, UniProt O43186 1-299); settings: protein: recombinant; tags: N-terminal GST; dsDNA, one strand shown
# Summary of the method: as §1
# [10] = target: ETV1 (Homo sapiens, UniProt P50549 1-477); settings: protein: recombinant; tags: N-terminal GST; dsDNA, one strand shown
# Summary of the method: as §1
# [11] = target: T6, ERF (Homo sapiens, UniProt P50548 1-548); settings: protein: recombinant; tags: N-terminal GST; dsDNA, one strand shown
# T6 sequence: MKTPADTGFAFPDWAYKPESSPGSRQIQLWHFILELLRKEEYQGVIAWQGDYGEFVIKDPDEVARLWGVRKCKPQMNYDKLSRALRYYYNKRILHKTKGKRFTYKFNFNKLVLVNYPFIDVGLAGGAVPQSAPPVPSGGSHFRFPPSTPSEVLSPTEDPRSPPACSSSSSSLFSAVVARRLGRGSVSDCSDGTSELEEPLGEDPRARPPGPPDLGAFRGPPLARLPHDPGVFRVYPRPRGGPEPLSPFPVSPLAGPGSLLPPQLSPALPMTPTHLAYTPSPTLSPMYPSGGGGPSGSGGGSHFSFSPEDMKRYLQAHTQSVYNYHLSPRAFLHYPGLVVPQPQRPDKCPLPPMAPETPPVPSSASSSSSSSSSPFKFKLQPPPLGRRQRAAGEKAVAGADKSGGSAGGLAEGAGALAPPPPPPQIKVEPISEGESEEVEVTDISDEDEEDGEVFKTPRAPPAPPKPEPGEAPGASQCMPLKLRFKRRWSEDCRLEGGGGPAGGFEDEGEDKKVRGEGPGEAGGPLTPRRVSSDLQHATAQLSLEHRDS
# Summary of the method: as §1
# [12] = target: T7, ETV3L (Homo sapiens, UniProt Q6ZN32 1-361); settings: protein: recombinant; tags: N-terminal GST; dsDNA, one strand shown
# T7 sequence: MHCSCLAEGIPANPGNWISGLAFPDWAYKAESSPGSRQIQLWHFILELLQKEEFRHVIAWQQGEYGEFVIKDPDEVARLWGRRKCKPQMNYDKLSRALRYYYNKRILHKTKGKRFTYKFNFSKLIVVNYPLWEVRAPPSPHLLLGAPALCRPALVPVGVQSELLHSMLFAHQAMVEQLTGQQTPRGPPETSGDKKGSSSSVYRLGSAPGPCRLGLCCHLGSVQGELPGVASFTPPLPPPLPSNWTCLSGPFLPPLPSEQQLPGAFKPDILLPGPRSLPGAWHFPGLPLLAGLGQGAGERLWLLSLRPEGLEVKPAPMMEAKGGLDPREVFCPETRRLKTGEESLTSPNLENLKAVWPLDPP
# Summary of the method: as §1
# [13] = target: T8, ETS2 (Homo sapiens, UniProt P15036 1-469); settings: protein: recombinant; tags: N-terminal GST; dsDNA, one strand shown
# T8 sequence: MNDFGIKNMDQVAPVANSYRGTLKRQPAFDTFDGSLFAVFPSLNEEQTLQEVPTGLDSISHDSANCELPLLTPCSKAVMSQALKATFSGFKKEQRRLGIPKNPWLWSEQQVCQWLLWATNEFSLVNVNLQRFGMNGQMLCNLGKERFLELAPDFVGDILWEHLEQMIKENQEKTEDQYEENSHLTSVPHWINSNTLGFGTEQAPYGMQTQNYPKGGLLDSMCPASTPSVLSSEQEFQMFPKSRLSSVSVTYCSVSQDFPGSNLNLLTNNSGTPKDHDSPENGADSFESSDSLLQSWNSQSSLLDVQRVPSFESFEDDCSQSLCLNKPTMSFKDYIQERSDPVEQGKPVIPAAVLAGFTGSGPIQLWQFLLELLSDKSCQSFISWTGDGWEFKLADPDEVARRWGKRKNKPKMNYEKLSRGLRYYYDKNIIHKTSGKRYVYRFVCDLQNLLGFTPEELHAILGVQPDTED
# Summary of the method: as §1
# [14] = target: T9, SPDEF (Homo sapiens, UniProt O95238 1-335); settings: protein: recombinant; tags: N-terminal GST; dsDNA, one strand shown
# T9 sequence: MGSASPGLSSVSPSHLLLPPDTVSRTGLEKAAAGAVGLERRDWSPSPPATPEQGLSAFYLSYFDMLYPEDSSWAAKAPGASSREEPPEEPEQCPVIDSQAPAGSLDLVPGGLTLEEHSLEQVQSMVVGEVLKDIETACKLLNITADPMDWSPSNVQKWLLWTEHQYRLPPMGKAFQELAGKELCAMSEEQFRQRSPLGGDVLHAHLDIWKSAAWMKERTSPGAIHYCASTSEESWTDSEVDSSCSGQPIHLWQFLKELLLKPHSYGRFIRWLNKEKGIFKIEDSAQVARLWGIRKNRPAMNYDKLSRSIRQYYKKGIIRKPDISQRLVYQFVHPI
# Summary of the method: as §1
# [15] = target: T10, ETV7 (Homo sapiens, UniProt Q9Y603 1-341); settings: protein: recombinant; tags: N-terminal GST; dsDNA, one strand shown
# T10 sequence: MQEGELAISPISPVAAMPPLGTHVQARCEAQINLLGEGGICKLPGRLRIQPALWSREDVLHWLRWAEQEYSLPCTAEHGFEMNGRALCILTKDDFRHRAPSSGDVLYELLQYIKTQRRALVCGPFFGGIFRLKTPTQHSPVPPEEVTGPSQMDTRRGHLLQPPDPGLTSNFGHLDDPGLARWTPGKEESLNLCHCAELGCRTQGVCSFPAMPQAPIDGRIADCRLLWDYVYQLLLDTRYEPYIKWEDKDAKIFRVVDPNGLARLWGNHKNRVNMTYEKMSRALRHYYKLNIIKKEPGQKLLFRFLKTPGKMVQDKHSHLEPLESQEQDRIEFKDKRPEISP
# Summary of the method: as §1
# [16] = target: T11, ELF5 (Homo sapiens, UniProt Q9UKW6-2 1-255); settings: protein: recombinant; tags: N-terminal GST; dsDNA, one strand shown
# T11 sequence: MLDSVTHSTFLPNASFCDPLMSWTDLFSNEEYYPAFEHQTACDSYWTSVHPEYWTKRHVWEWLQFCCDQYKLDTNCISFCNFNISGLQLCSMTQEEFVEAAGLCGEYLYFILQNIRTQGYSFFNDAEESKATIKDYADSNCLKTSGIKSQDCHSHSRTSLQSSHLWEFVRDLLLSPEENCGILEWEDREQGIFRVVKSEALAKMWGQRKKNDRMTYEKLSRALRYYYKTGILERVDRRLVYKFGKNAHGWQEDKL
# Summary of the method: as §1
# [17] = target: T12, ETV3 (Homo sapiens, UniProt P41162-2 1-143); settings: protein: recombinant; tags: N-terminal GST; dsDNA, one strand shown
# T12 sequence: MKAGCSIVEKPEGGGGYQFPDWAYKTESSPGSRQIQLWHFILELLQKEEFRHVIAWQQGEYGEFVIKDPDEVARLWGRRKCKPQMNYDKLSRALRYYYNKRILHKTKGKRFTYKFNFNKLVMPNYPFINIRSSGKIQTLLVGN
# Summary of the method: as §1
# [18] = target: ETV6 (Homo sapiens, UniProt P41212 1-452); settings: protein: recombinant; tags: N-terminal GST; dsDNA, one strand shown
# Summary of the method: as §1
# Sequence of ELF4 (Q99607 whole entry): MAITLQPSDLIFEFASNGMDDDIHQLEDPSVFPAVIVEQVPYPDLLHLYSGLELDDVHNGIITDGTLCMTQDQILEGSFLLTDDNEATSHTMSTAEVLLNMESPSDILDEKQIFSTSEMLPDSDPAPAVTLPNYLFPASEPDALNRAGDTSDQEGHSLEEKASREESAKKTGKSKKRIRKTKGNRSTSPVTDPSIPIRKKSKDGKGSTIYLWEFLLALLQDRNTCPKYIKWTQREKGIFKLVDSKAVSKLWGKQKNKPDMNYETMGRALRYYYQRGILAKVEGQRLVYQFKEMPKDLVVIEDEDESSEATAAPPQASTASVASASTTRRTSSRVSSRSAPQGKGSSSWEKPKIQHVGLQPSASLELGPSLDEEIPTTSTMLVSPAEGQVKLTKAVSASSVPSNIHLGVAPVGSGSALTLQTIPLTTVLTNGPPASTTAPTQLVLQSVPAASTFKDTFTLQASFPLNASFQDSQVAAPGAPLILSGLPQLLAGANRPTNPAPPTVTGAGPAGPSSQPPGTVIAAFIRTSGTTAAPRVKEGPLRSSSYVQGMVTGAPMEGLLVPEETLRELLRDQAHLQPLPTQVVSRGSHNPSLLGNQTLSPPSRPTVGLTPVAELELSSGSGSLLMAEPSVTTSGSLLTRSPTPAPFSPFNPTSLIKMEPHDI
# Sequence of HSF1 (Q00613 whole entry): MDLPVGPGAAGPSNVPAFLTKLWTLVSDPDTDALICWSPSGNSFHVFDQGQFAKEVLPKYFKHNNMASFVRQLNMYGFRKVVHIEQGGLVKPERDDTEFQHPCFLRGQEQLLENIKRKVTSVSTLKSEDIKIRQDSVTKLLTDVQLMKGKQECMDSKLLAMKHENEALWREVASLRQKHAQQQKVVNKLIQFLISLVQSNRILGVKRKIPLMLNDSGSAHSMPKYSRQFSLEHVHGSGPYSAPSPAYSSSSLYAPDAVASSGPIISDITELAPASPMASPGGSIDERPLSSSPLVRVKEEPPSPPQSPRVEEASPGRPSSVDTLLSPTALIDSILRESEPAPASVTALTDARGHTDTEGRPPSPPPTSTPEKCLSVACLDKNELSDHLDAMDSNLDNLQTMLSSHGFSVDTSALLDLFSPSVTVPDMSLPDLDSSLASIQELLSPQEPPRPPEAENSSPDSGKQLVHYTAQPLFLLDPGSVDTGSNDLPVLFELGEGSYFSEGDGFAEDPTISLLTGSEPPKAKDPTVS
# Sequence of ETV5 (P41161 whole entry): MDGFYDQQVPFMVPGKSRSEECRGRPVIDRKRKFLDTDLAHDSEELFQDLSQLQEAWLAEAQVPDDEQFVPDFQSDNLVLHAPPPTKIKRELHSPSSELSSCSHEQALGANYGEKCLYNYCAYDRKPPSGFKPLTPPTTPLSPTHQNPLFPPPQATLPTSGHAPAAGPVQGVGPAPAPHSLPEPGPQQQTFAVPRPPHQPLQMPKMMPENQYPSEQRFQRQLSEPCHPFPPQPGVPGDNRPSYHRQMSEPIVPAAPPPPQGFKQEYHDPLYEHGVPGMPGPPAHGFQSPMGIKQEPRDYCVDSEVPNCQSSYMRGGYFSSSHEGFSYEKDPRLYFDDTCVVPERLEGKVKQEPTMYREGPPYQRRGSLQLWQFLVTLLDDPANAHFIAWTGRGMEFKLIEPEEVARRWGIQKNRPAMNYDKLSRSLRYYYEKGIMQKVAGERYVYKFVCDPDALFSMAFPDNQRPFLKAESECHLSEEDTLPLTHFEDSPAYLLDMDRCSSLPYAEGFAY
# Sequence of ETV1 (P50549 whole entry): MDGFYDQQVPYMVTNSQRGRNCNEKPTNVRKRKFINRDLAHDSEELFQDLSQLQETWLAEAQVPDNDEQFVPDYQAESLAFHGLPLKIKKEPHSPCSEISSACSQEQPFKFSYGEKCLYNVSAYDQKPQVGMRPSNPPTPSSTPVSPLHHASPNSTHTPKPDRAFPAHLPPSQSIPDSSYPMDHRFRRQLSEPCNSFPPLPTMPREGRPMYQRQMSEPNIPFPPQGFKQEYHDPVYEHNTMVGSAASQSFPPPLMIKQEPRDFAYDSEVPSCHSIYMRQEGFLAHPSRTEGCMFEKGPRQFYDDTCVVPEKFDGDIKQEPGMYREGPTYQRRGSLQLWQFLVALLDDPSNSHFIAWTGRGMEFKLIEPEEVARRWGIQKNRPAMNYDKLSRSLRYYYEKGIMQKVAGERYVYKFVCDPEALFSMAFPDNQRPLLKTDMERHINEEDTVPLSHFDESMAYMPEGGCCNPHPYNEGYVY
# Sequence of ETV6 (P41212 whole entry): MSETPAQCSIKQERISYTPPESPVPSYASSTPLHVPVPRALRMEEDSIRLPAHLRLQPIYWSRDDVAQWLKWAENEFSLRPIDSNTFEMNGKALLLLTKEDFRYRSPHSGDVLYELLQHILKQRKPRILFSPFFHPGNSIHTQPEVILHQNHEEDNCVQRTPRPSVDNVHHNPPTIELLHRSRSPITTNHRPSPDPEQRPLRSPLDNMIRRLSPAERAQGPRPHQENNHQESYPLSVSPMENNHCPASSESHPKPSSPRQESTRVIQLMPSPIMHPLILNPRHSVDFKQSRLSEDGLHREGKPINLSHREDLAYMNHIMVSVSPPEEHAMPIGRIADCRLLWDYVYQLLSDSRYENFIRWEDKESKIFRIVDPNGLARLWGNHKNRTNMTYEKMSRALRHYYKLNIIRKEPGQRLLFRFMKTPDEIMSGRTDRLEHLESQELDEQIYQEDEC
# Sequence of CRX (O43186 whole entry): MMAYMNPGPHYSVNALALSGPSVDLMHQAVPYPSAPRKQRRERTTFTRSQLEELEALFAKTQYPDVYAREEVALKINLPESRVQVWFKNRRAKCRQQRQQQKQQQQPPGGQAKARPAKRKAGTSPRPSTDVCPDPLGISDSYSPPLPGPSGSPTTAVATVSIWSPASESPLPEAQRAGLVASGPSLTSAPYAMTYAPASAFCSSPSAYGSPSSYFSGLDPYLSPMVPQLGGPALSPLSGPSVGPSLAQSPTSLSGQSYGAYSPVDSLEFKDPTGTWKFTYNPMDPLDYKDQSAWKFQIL
sequence,measurement,setting,value
GTTCTT,binding signal,[1],"1.11 fold enrichment (6-mer frequency, TF over GST control)"
same,binding signal,[2],"1.23 fold enrichment (6-mer frequency, TF over GST control)"
same,binding signal,[3],"1.36 fold enrichment (6-mer frequency, TF over GST control)"
same,binding signal,[4],"1.12 fold enrichment (6-mer frequency, TF over GST control)"
same,binding signal,[5],"1.18 fold enrichment (6-mer frequency, TF over GST control)"
same,binding signal,[6],"1.23 fold enrichment (6-mer frequency, TF over GST control)"
same,binding signal,[7],"1.15 fold enrichment (6-mer frequency, TF over GST control)"
same,binding signal,[8],"1.31 fold enrichment (6-mer frequency, TF over GST control)"
same,binding signal,[9],"1.12 fold enrichment (6-mer frequency, TF over GST control)"
same,binding signal,[10],"1.21 fold enrichment (6-mer frequency, TF over GST control)"
same,binding signal,[11],"1.16 fold enrichment (6-mer frequency, TF over GST control)"
same,binding signal,[12],"1.28 fold enrichment (6-mer frequency, TF over GST control)"
same,binding signal,[13],"1.2 fold enrichment (6-mer frequency, TF over GST control)"
same,binding signal,[14],"1.06 fold enrichment (6-mer frequency, TF over GST control)"
same,binding signal,[15],"1.18 fold enrichment (6-mer frequency, TF over GST control)"
same,binding signal,[16],"1.24 fold enrichment (6-mer frequency, TF over GST control)"
same,binding signal,[17],"1.09 fold enrichment (6-mer frequency, TF over GST control)"
same,binding signal,[18],"1.15 fold enrichment (6-mer frequency, TF over GST control)"
